Sampled rows, rich in hits. Any-hit rate of the full collection: about 10%.
KinaseGlo FLuc = Kinase-Glo luciferase inhibition (counter-screen); Q27757; Kinase-Glo luciferase, ATP luminescence, 8 min; Potency, µM (titrated, usually from 38.3 µM), without a hit: at the highest dose activity change, negative = inhibition, usual class: inhibitors; 0.28% of 200,000 active; AID 1379; active means well fitted inhibition curve with a large enough effect; inconclusive means small, poorly fitted or top-dose-only effect; further: potency means the concentration at half of the fitted maximal effect; nearly all actives have a fitted effect of over 60% in size
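Light output from Kinase-Glo luciferase with luciferin and 10 uM ATP in 50 mM imidazole pH 7.2, KCl, MgCl2, Tween 20, BSA; compound pin-delivered, 8-min ambient incubation, then luminescence read.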
PNC inhibitor = perinucleolar compartment assembly inhibition; activity change (PNC), negative = inhibition, % at 10 µM; 3.1% of 140,000 active; AID 2417; PC3M PTB-GFP, PNC prevalence imaging, 16 h; hits give low values;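 active means readout at or below -70, meaning at least 70% loss of cells showing the perinucleolar compartment, a nuclear body marking cancer cells; inconclusive means readout between -30 and a set limit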;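 further: plate controls were DMSO wells for no effect and camptothecin positive control wells for full effect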
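Read-out is percentage of cells bearing a perinucleolar compartment, from automated 20x imaging of fixed, Hoechst-stained PC3M PTB-GFP cells. Cells were seeded 4 h, then exposed 16 h to compound (23 nl of library stock) in duplicate plates.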
Lamin A splicing = changes lamin A minigene splicing in HeLa cells | HeLa LMNA splicing GFP/RFP minigene ratio, 48 h | Potency, µM (top dose mostly 46.1 µM), without a hit: top-dose ratio change, negative = inhibition, usual class: inhibitors | 0.01% of 200,000 active; active means well fitted inhibition curve with a large enough effect in the signal ratio, with a control signal flat, not every such curve was filed as active; inconclusive means small, poorly fitted or top-dose-only effect, or effect the other way, or a change in a side signal; the % refers to the signal ratio; further: potency means the concentration at half of the fitted maximal effect
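S3 HeLa stable clones carrying a lamin A-EGFP splicing minigene plus DsRed2 were seeded at 600 cells/well in Opti-MEM with 2% FBS, pin-dosed and incubated 48 h at 37°C. Acumen cytometry (488 nm) gave the GFP/RFP total-intensity ratio.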
ALDH1A1 block = inhibitors of human aldehyde dehydrogenase 1A1; Purified ALDH1A1, NADH fluorescence, propionaldehyde substrate; Potency, µM (titrated, usually from 75.3 µM), for the others: at the highest dose activity, negative = inhibition, actives largely listed as inhibitors; 7.3% of 220,000 active; AID 1030;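 further: potency means the concentration at half of the fitted maximal effect; plate controls were no enzyme wells and a reference inhibitor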
Target sequence (P00352 whole entry, looked up): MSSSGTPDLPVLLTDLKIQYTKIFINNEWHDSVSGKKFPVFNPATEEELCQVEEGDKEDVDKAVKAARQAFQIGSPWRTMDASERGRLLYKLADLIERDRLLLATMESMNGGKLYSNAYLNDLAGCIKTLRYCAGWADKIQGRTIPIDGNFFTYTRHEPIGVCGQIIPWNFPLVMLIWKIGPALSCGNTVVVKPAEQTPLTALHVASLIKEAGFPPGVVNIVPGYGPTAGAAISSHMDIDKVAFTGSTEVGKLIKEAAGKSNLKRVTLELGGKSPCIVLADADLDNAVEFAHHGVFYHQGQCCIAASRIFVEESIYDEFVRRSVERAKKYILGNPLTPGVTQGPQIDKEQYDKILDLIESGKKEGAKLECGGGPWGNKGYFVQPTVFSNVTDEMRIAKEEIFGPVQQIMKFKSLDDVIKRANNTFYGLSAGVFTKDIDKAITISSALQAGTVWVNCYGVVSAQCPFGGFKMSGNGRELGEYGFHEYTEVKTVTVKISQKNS
HPGD inh = blocks human HPGD enzyme activity; 4.3% of 150,000 active; P15428; purified HPGD, NADH fluorescence kinetic, PGE2 substrate; AID 894; Potency, µM, without a hit: at the top dose activity change, negative = inhibition, actives largely listed as inhibitors; further: potency means the concentration at half of the fitted maximal effect
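20 nM HPGD preincubated 15 min at room temperature with compound in 50 mM Tris-HCl pH 8, 0.01% Tween 20. Started with 1 mM NAD+ and 30 uM prostaglandin E2; NADH fluorescence (360/450 nm) read 5 times over 30-s intervals, last minus first.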
The depositor's hits bear a star; ? = inconclusive; / = no result shown; [ ] = dose if it differs, or a comment. Unless noted, the call rests on the fitted dose curve; in most records, active means well fitted inhibition curve with a large enough effect (not every such curve was filed as active); inconclusive means small, poorly fitted or top-dose-only effect, or another doubt; inactive means no such curve, though single readings can be large or run the other way. Unless noted, on the % scale 0 is the no-effect control and ±100 the full control effect.

SMILES	KinaseGlo FLuc	PNC inhibitor	Lamin A splicing	ALDH1A1 block	HPGD inh
Cc1ccc(C(=O)Nc2cccc(C(=O)OCc3cc(=O)n4c5c(sc4n3)CCCC5)c2)cc1	/	/	-22%[46 µM]	/	/
CCOc1ccccc1N1CCN(C2=C(NS(=O)(=O)c3cccs3)C(=O)c3ccccc3C2=O)CC1	-27%	11	-7%	10µM*	-17%
CCN(CC)S(=O)(=O)c1ccc2nc(NC(=O)c3cccnc3)sc2c1	/	/	-3%[46 µM]	/	/
O=C(Cc1cccs1)NCc1ccccc1	-3%	-4	-1%	4%	20µM*
CCn1c(=O)cc(OCC(=O)N2CCN(c3cccc(C(F)(F)F)c3)CC2)c2ccccc21	-5%	-5	2%	11µM*	?
CC(C)(C)OC(=O)N1CCC[C@H]1C(O)(c1ccccc1)c1ccccc1	-1%	/	/	9%	0%
Cc1cc(C)nc(NS(=O)(=O)c2ccc(NC(=O)CN3C(=O)C4CC=CCC4C3=O)cc2)n1 (centres undefined)	1%	/	/	32µM*	/
COc1cc(/C=N/n2c(C)n[nH]c2=S)ccc1OCc1ccc(F)cc1	-1%	-30	13%	?	2.8µM*
COc1cc2[nH]c(=S)n(Cc3cccs3)c(=O)c2cc1OC	-1%	/	?	1.1µM*	/
CCCn1c2ccccc2c2cnn(CC(=O)N3CCN(c4ccccc4)CC3)c(=O)c21	/	/	-3%[46 µM]	/	/
CCCCCCCCCCCCCCCCOC[C@H](COP(=O)([O-])OCC[N+](C)(C)C)OC(=O)NC	2%	/	/	-1%	-7%
COc1ccccc1N1CCN(C[C@@H](C(=O)NC(C)(C)C)c2ccccc2)CC1	3%	/	/	25µM*	-11%
CCN(CC)C(=O)CSc1nc2ccc(NC(=O)CSc3nnc(N)s3)cc2s1	0%	-100*	-7%	?	14µM*
Clc1ccc(CNCc2cccs2)cc1Cl	-2%	4	2%	0%	-9%
Cc1cccc(-c2nnc(SCC(=O)N3c4ccccc4CCc4ccccc43)n2C)c1	-2%	-4	-15%	11µM*	-3%
COC(=O)[C@@H]1C[C@H]1[C@@H](NS(=O)(=O)c1ccc2ccccc2c1)c1ccccc1	3%	/	/	4%	-9%
CC(C)=CC(=O)Nc1nnc(-c2ccccc2)s1	0%	-23	-16%	-16%	-29%
COc1ccc(CCN2C(=O)/C(=C\c3ccco3)SC2=S)cc1OC	-2%	/	/	?	/
Cc1ccc(CN(CC(=O)N/N=C/c2ccccc2[N+](=O)[O-])S(=O)(=O)c2ccc(C)cc2)cc1	-3%	18	-10%	?	-18%
CCN(CC)C(=O)Cn1c(=O)cc(C)c2c(C)nn(C)c21	/	/	8%[46 µM]	/	/
COCCn1c(SCC(=O)Nc2ccc(Cl)c(S(=O)(=O)N(C)C)c2)nc2ccccc21	-3%	?	?	32µM*	-17%
Nc1ncnc2c1nc(Br)n2C1O[C@H]2COP(=O)(O)O[C@@H]2C1O (some centres undefined)	-1%	/	?	3%	-6%
CC(=O)Cc1nsc(NC(=O)c2ccc(-c3ccccc3Cl)o2)n1	-1%	23	?	?	?
CN(C1CCCCC1)S(=O)(=O)Cc1ccccc1	3%	35	7%	-95%	18µM*
CCOC(=O)C(Cc1ccc(OC)c([N+](=O)[O-])c1)NC(=O)CCC(=O)Nc1ccc(C)cc1 (centres undefined)	-1%	/	2%[46 µM]	14µM*	/
SMILES	KinaseGlo FLuc	PNC inhibitor	Lamin A splicing	ALDH1A1 block	HPGD inh
COc1ccc(CSc2nc3ccccc3[nH]2)cc1	8.9µM*	27	15%	0%	-20%
Cc1cccc(-c2noc(-c3ccccc3C(=O)NCC3CCCO3)n2)c1 (centres undefined)	-5%	50	-2%	16µM*	-8%
O=C(NCCC1=CCCCC1)c1ccc2c(c1)N(Cc1ccccc1)C(=O)CS2	0%	-84*	?	?	-15%
COc1ccc(NC(=O)c2cccnc2NCCc2ccccc2)cc1	1%	44	-7%	-15%	-14%
O=S(=O)(Nc1ccc(S(=O)(=O)N2CCCCCC2)cc1)c1cccs1	-1%	4	9%	?	-9%
Cc1nc(N2CCOCC2)c2c(C(=O)N3CCN(c4ccccc4F)CC3)c(C)oc2n1	/	/	7%[46 µM]	/	/
CCOc1ccc(C(=O)N/N=C/c2cc(Cl)ccc2[N+](=O)[O-])cc1	1%	7	8%	-10%	22µM*
CCCC(=O)NCCCc1nc2ccccc2[nH]1	-1%	?	-10%	4%	-4%
CCNc1ccc(S(=O)(=O)N(C)C)cc1NCC(=O)Nc1ccccc1F	1%	17	-9%	20µM*	0%
CCOC(=O)c1cc(C)n(CCc2ccccc2)c1C	2%	-26	-6%	-13%	-11%
